The text below walks through data of PubChem BioAssay (NCI).

Several values for one entry are separate records, joined by “and”; a condition that tells them apart may be missing. Equal entries are not always repeated. About 83,000 compounds went through this panel and 20% of them were active in at least one assay; those are over-represented in the sample as a whole.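 Growth was measured after 48 h exposure to one concentration of compound in 96-well plates. Values under 10 count as active.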 A number with no mark means an inactive call. Activity calls are given as the source filed them.

In the assay the test system is NCI-H460 lung. The assay is described as follows: NCI-60 one-dose screen, 48 h (100 = growth as untreated, 0 = no growth, -100 = all killed). As to conditions: 10 µM unless noted. The procedure:
Growth inhibition of the NCI-H460 human Non-Small Cell Lung tumor cell line is measured as a screen for anti-cancer activity. Cells are grown in 96 well plates and exposed to the test compound for 48 hours. Compounds are tested at a single concentration, which is 10^-5 M for most compounds. The reported endpoint is percent growth (GI% or GIPRCNT), where numbers from 0 - 100% represent growth inhibition, and numbers from -100% - 0 represent cell death. For example, a value of 40 represents 60% growth inhibition. A value of 0 means no net growth occurred over the course of the experiment. A value of -40 indicates 40% of cells at the beginning of the experiment died by the end of the experiment. A value of -100 means all cells are dead at the end of the experiment.
NCI-60 Human Tumor Cell Lines Screen was performed using the standard one-dose NCI protocol, which is described in more detail at https://dtp.cancer.gov/discovery_development/nci-60/default.htm.
Compounds with GIPRCNT values below 10 were considered active. Activity score was based on GIPRCNT using the following formula: […]
Score is 0 for GIPRCNT values of 100 or above, 50 for GIPRCNT values of 0, and 100 for GIPRCNT values of -100.
Take `COc1ccccc1NC(=O)N/N=C/c1c[nH]c2ccccc12`: the growth was 14.1%. `CCc1ccccc1NC(=O)N/C(N)=N/c1nc2ccccc2s1`: the growth was 39.5%. Regarding `O=C(CSc1nc2sc3c(c2c(=O)n1-c1ccc(Cl)cc1)CCCC3)NNC(=O)c1ccc(F)cc1`, the growth was 88.6%.

For `COc1ccc(N=Nc2c(N)nn3c(-c4ccc([N+](=O)[O-])cc4)ccnc23)cc1`, the growth was 105%. For the molecule `c1ccc(CSc2nnc(-c3ccc4nc(-c5ccccc5)[nH]c4c3)o2)cc1`, the growth is -41.3% (active).

For the molecule `Oc1cncc(-c2ccc3ncnc(N4CCc5cc(F)c(Cl)cc54)c3c2)c1`, the growth was 39.2%.

In the case of `NC1(c2ccc(-c3ccc4ncnc(NCc5ccccc5)c4c3)cn2)COC1`, the growth was 106% and 112%. The figure for `CC(C)C[C@H](NC(=O)CNC(=O)C[C@H]1O[C@@H]2OC3(C)CC[C@H]4[C@H](C)CC[C@@H]([C@H]1C)[C@@]24O3)B(O)O` is 9.47% (active). On to `Nc1nc2cc(-c3ccc4ncnc(NCc5ccccc5)c4c3)ccc2o1`, for which the growth was 7.02% (active). With `O=C(CSc1nc2ccccc2c(=O)[nH]1)NNC(=O)c1ccccc1Cl`, the growth is 106%. The figure for `COc1c2c(c(Br)c3c1C(CCc1ccccc1)N(C)CC3)OCO2` (stereo not given) is 23.5%; for `COc1ccc(N=Nc2c(N)nn3c(N)c(C#N)c(-c4ccccc4)nc23)cc1` it is 16.1%; for `N#Cc1ccc(C(=O)CSc2nc3c(c(Nc4ccc(S(N)(=O)=O)cc4)n2)CCC3)cc1` it is 39.6%.

As for `Nc1cc(-c2c[nH]c3ccc(Cl)cc23)nc2cc(-c3c[nH]c4ccccc34)nn12`, the growth was -65.9% (active). As to `COc1cc(/C=C/C(=O)c2ccc(S(=O)(=O)NCCNc3nc(N(C)C)nc(N4CCOCC4)n3)cc2)cc(OC)c1OC`, the growth is -100% (active).

In the case of `COc1ccc2[nH]cc(-c3cc4nc(-c5cn(C)c6ncccc56)cc(N)n4n3)c2c1`, the growth was -58.3% (active). The figure for `O=C(CSc1nc2sc3c(c2c(=O)n1-c1ccc(Cl)cc1)CCCC3)N/N=C/C=C/c1ccccc1` is -16.9% (active); for `CCOc1ccccc1[C@H]1C(C(=O)c2ccc(Cl)cc2)C2(N[C@@H]1c1ccccc1)C(=O)Nc1ccc(Cl)cc12` (stereo not given in full) it is 17.3%; for `CS(=O)(=O)c1ccc(-n2nc(C(=O)NCc3ccccc3)cc2-c2ccc(Cl)cc2)cc1` it is 71.2%. The figure for `CC1=C(C(=O)Nc2ccccc2)C(c2cccc(Cl)c2Cl)n2c(nc3ccccc32)N1` (stereo not given) is 25.7%; for `Cc1[nH]nc2ccc3nc(-c4cn[nH]c4C(F)(F)F)c4c(c3c12)CCCC4` it is 1.29% (active). The figure for `CS(=O)(=O)Nc1cncc(-c2ccc3ncnc(NCc4ccccc4)c3c2)c1` is 83.3%; for `O=C(N/N=C/c1ccoc1)c1[nH]c2ccc(Br)cc2c1-c1ccccc1` it is -83.2% (active); for `COc1cc(CNC(=O)C[C@H](C)CCC=C(C)C)ccc1OCc1cn(-c2ccc(Br)cc2)nn1` it is 74.2%. On to `CCCCNC(=S)Nc1ccc(OCc2nc3ccc(Cl)cc3[nH]2)cc1`, for which the growth is 15.6%. The figure for `CC[C@]12C=CCN3CC[C@]4(C(=C(C(=O)OC)C1)Nc1cc(OC)c([C@@H]5[C@H]6O[C@H]6[C@@]6(CC)CC(C(=O)OC)=C7Nc8cc(OC)ccc8[C@@]78CCN5[C@@H]68)cc14)[C@@H]32` is 29.9%; for `CN1CCN(CCS(=O)(=O)Nc2cc(-c3ccc4ncnc(Nc5ccc(F)c(Cl)c5)c4c3)cnc2Cl)CC1` it is 54.7%; for `COc1cc(C2CC(c3ccc(Cl)cc3)=Nc3c(N)nc(N)nc3N2)ccc1Oc1nc(Nc2ccc(F)cc2)nc(N(C)C)n1` (stereo not given) it is 13.5%. To `CC1=C(C)C(=O)C(N2CCSCC2)=CC1=O` belongs 105%. The figure for `O=Cc1cncc(-c2ccc3ncnc(N4CCc5cc(F)c(Cl)cc54)c3c2)c1` is 25.2%; for `COc1ccc(/C=C/c2nc3ccccc3n3c(-c4cccc([N+](=O)[O-])c4)nnc23)cc1` it is -35.6% (active); for `COc1cccc(-c2ccc(/C=N/NC(=O)c3[nH]c4ccc(Br)cc4c3-c3ccccc3)s2)c1` it is -15.4% (active). Consider `COc1ccc(-c2nc3ccc(-c4nnc(SCc5ccccc5)o4)cc3[nH]2)cc1OC`, for which the growth was -6.16% (active). Take `COc1ccc(-c2nc3ccccc3n2CC(=O)N=Nc2c(O)[nH]c3ccc(OC)cc23)cc1`: the growth was 10.5%. To `C#CCCCNCCNc1ccnc2cc(Cl)ccc12` belongs 83.2%; to `COc1ccc2[nH]c(O)c(N=Nc3nc(-c4ccccc4)cs3)c2c1`, 12.3%; to `FC(F)(F)c1cc2c(Cl)ncnc2n1CCN1CCCCC1`, 57.9%.

As to `COc1ccccc1NC(=O)c1ccc(NC(=O)CCl)s1`, the growth was -16% (active). The figure for `Cc1ccc(Nc2nnc(-c3c[nH]c4ccccc34)o2)c(C)c1` is 8.57% (active); for `O=C1Nc2cc(-c3ccc(NS(=O)(=O)c4ccc(C(F)(F)F)cc4)cc3)ccc2/C1=C/c1ccc[nH]1` it is 5.56% (active).
